Data taken from PubChem BioAssay (NCATS).
Inconclusive results are not listed. Activity calls are given as the source filed them. Unless noted, the call rests on the fitted dose curve; in most records, active means well fitted curve in the direction sought with a large enough effect; inconclusive means small, poorly fitted or top-dose-only effect, or another doubt; inactive means no such curve, though single readings can be large; an effect the other way counts as inactive or inconclusive.

Experiments:
[1] = test system: Zika virus NS2B-NS3 protease (linked construct); test: Primary screen NINDS Rhodamine qHTS for Zika virus inhibitors (AID 1347160); further: nearly all actives have a fitted effect of over 55% in size
How it was run: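 Percent inhibition, normalized to uninhibited and enzyme-free controls, is fitted to a 4-parameter Hill equation. Fluorescence change comes from a 15-min cleavage of 1.5 microM bis-peptide Rhodamine110 substrate by 25 nM linked NS2B-NS3 at room temperature.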

[2] = molecular target: Calcium and integrin-binding protein 1 (Homo sapiens) (UniProt Q99828); test: Primary qHTS for Identification of Calcium Integrin Binding Protein 1 (CIB1) Competitor (AID 1508620);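 further: GST tagged CIB1 binding a fluorescein labelled alphaIIb integrin peptide tracer; top concentration of the series differs between compounds; on the % scale 0 is the no-effect control and ±100 the full control effect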
Chain of Calcium and integrin-binding protein 1 (Homo sapiens) (Q99828 whole entry, looked up): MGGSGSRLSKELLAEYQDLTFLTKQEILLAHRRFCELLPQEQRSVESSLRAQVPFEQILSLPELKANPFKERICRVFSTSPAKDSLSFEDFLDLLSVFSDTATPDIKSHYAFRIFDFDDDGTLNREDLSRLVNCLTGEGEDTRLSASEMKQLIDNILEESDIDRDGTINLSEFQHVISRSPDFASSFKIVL
How it was run: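 CIB1-GST (1 uM final) and compound incubated 15 min at room temperature before adding FITC-alphaIIb peptide tracer (100 nM final). Competition for binding read by fluorescence polarization (ex 480, em 540) after another 15 min at room temperature.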

[3] = Primary qHTS for inhibitors of nuclear receptor binding SET domain protein 2 (NSD2) in an isogenic RCH-ACV NSD2 p.E1099K mutant (9B) (AID 1645876); further: nearly all actives have a fitted effect of over 70% in size; further: potency means the concentration at half of the fitted maximal effect
[4] = Primary qHTS for inhibitors of nuclear receptor binding SET domain protein 2 (NSD2) in an RCH-ACV wild type WT cells (2C) (AID 1645877); further: potency means the concentration at half of the fitted maximal effect; nearly all actives have a fitted effect of over 70% in size
[5] = molecular target: Glutathione peroxidase 1 (Homo sapiens) (UniProt P07203); test: Primary qHTS Assay for Inhibitors of Recombinant Selenoprotein Glutathione Peroxidase 1 (GPX1) (AID 1845191); further: nearly all actives have a fitted effect of over 65% in size
Chain of Glutathione peroxidase 1 (Homo sapiens) (P07203 whole entry, looked up): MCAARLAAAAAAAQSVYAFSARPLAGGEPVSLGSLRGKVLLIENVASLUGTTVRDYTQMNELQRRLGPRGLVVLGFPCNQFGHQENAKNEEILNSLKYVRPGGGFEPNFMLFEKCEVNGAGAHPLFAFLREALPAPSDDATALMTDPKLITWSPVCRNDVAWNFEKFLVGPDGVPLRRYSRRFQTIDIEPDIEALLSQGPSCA
How it was run: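 10 nM GPX1 + cpd, 30 min RT; start w/ 1 mM GSH, 0.5 mM cumene hydroperoxide, 0.5 mM NADPH, 100 nM GR, 0.01% BSA; buffer 50 mM Tris-HCl pH 7.5, 2 mM EDTA, 150 mM NaCl; Fl 340/450, 0 & 15 min.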

[6] = molecular target: Phospholipid hydroperoxide glutathione peroxidase GPX4 (Homo sapiens) (UniProt P36969); test: Primary qHTS Assay for Inhibitors of Recombinant Selenoprotein Glutathione Peroxidase 4 (GPX4) (AID 1845192); settings: outcome: dose series up to 50 µM unless noted; further: on the % scale 0 is the no-effect control and ±100 the full control effect; nearly all actives have a fitted effect of over 65% in size
Chain of Phospholipid hydroperoxide glutathione peroxidase GPX4 (Homo sapiens) (P36969 whole entry, looked up): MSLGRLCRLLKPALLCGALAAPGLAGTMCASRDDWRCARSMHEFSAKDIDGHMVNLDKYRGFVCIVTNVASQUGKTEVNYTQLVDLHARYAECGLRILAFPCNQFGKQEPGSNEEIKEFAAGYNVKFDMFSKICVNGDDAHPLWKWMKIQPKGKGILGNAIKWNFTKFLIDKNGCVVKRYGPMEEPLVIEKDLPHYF
How it was run: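 NADPH consumption, followed by fluorescence at 340/450 nm between 0 and 15 min, reports GPX4 activity via coupled glutathione reductase (100 nM). Enzyme 200 nM was pre-exposed to compound 30 min; 0.5 mM cumene hydroperoxide and 1 mM GSH served as substrates.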

[7] = molecular target: Luciferin 4-monooxygenase (Photinus pyralis) (UniProt P08659); test: Primary firefly luciferase (FLuc) qHTS assay for identification of artifact compounds. (AID 1845220); further: nearly all actives have a fitted effect of over 60% in size; further: potency means the concentration at half of the fitted maximal effect
How it was run: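 Cell-free, 1536-well qHTS. Buffer pH 7.6 with 0.01% Tween-20 and 0.05% BSA; 10 uM D-luciferin, 10 uM ATP; 10 nM P. pyralis luciferase; luminescence after 5 min.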

[8] = test system: Nanoluciferase (engineered Oplophorus gracilirostris luciferase); test: Primary Nanoluciferase (NLuc) qHTS assay for identification of artifact compounds. (AID 1845222);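 further: 0% = DMSO and -100% = no enzyme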
How it was run: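 Compounds are pinned into diluted (1:55) conditioned medium of NLuc-expressing S16 cells and held 15 min at room temperature protected from light. Nano-Glo substrate follows, and luminescence is read 5 min later.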

[9] = test system: HaCat; test: Cytotoxic Profiling of Annotated Libraries Using Quantitative High-Throughput Screening (AID 1296008); settings: Five cell lines viability, CellTiter-Glo ATP luminescence, 48-72 h; max response: stronger effect = lower value; further: nearly all actives have a fitted effect of over 60% in size; further: potency means the concentration at half of the fitted maximal effect; on max response: on the % scale 0 is the no-effect control and ±100 the full control effect
How it was run: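 Cytotoxicity was measured as CellTiter-Glo ATP luminescence, read after 10 min at room temperature. Compound treatment of the cells lasted 48 or 72 hr at 37 degrees Celsius in a qHTS format.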

[10] = test system: C33A; test: Primary qHTS to identify gynecologic anti-cancer compounds using libraries of approved drugs and bioactive compounds (AID 1345084); settings: Gynecologic cancer cell panel viability, ATPlite luminescence, 48 h; series mostly up to 57.5 µM; further: nearly all actives have a fitted effect of over 55% in size; further: potency means the concentration at half of the fitted maximal effect
How it was run: (§1)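 ATP-based viability (ATPlite), 1,000 cells/well, 16 h pre-incubation, 48 h compound at 37 C, 5% CO2, 15 min RT before read.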

[11] = test system: CASKI; test: as above; settings: Gynecologic cancer cell panel viability, ATPlite luminescence, 48 h; series mostly up to 57.5 µM
How it was run: as §1

[12] = test system: Es-2; test: as above; settings: Gynecologic cancer cell panel viability, ATPlite luminescence, 48 h; series mostly up to 57.5 µM
How it was run: as §1

[13] = test system: HeLa; test: as above; settings: Gynecologic cancer cell panel viability, ATPlite luminescence, 48 h; series mostly up to 57.5 µM
How it was run: as §1

[14] = test system: Hek293T; test: as above; settings: Gynecologic cancer cell panel viability, ATPlite luminescence, 48 h, control line for the selectivity index; series mostly up to 57.5 µM
How it was run: as §1

[15] = test system: JEG-3; test: as above; settings: Gynecologic cancer cell panel viability, ATPlite luminescence, 48 h; series mostly up to 57.5 µM
How it was run: as §1

[16] = test system: OV90; test: as above; settings: Gynecologic cancer cell panel viability, ATPlite luminescence, 48 h; series mostly up to 57.5 µM
How it was run: as §1

[17] = test system: Tov-21-G; test: as above; settings: Gynecologic cancer cell panel viability, ATPlite luminescence, 48 h; series mostly up to 57.5 µM
How it was run: as §1

[18] = test system: Tov112D; test: as above; settings: Gynecologic cancer cell panel viability, ATPlite luminescence, 48 h; series mostly up to 57.5 µM
How it was run: as §1

[19] = test system: Zika virus NS2B-NS3 protease (unlinked complex); test: Primary screen GU Rhodamine qHTS for Zika virus inhibitors: Unlinked NS2B-NS3 protease assay (AID 1347159); further: on the % scale 0 is the no-effect control and ±100 the full control effect; nearly all actives have a fitted effect of over 60% in size
How it was run: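 Compounds, tested up to 114 microM, were incubated for 15 minutes with 25 nM unlinked NS2B-NS3 protease at pH 8.0. Cleavage of 1.5 microM Rhodamine110 substrate was then followed by fluorescence for 15 minutes.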

[20] = qHTS drug screen for cell cycle checkpoint inhibitors in PARPi-resistant BRCA-mutant ovarian cancer cell lines. (AID 1963452; calls by dose curve); settings: PEO1/OlaR viability, CellTiter-Glo luminescence, 96 h, stronger effect = lower value
How it was run: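 PEO1, PEO4 and PEO1/OlaR ovarian cancer cells, 600 per well, exposed 96 h at 37C to a dilution series. Viability read by CellTiter-Glo luminescence, normalized to DMSO and empty wells; activity summarized as Z-AUC.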

[21] = measured here: PEO1 parental Z-AUC

CC(C)(C)c1ccc(-c2nc3ccccc3[nH]2)cc1
inactive: Potency [1] | outcome [2] | Potency [5] | Potency [6] | Potency [8] | max response [9] -8.47%
active: Potency [3] 8.93 µM | Potency [4] 6.32 µM | Potency [7] 0.0294 µM | Potency [10] 1.26 µM | Potency [11] 1.12 µM | Potency [12] 1.58 µM | Potency [13] 2.24 µM | Potency [14] 2.24 µM | Potency [15] 1.78 µM | Potency [16] 1.41 µM | Potency [17] 1.41 µM | Potency [18] 3.98 µM

CCCCn1ccc(N2CCC(c3ccccc3)CC2)c(Cl)c1=O
active: Potency [3] 23 µM | Potency [4] 18.3 µM | Potency [12] 28.2 µM | Potency [14] 31.6 µM | Potency [17] 28.2 µM
inactive: Potency [1] | outcome [2] | Potency [5] | Potency [6] | Potency [8] | outcome [9]

O=C(Nc1ccc(F)cc1)N1CCc2ccccc2C1c1ccc(C(F)(F)F)cc1 (stereo not drawn)
inactive: Potency [19] | Potency [1] | outcome [2] | Potency [5] | Potency [6] | Potency [7] | Potency [8] | Potency [10] | Potency [11] | Potency [12] | Potency [13] | Potency [14] | Potency [15] | Potency [16] | Potency [17] | Potency [18]
active: Potency [3] 18.3 µM | Potency [4] 18.3 µM | Potency [9] 14.6 µM

COc1cc(O)c(C(=O)CCc2ccc(O)cc2)c(O[C@@H]2O[C@H](CO)[C@@H](O)[C@H](O)[C@H]2O)c1
inactive: Potency [19] | outcome [2] | Potency [5] | Potency [6] | Potency [8] | outcome [9] | Potency [10] | Potency [11] | Potency [13] | Potency [15] | Potency [16] | Potency [17] | Potency [18]

C=C(C)C(=O)OC1[C@@H]2C(=C)C(=O)O[C@@H]2C[C@@H](C)[C@@H]2C=CC(=O)[C@@]12C (stereo partly drawn)
active: Potency [4] 10.1 µM
inactive: Potency [19] | Potency [1] | outcome [2] | Potency [5] | Potency [6] | Potency [7] | Potency [8] | outcome [9] | Potency [10] | Potency [11] | Potency [12] | Potency [13] | Potency [15] | Potency [16] | Potency [18]

O=C(NNc1ccccc1)c1ccncc1
0.154: Z-AUC ([20]; measured here: PEO4 Z-AUC)
0.257: Z-AUC [20, 21]
inactive: Potency [19] | Potency [1] | outcome [2] | Potency [3] | Potency [5] | Potency [6] | Potency [7] | Potency [8] | Z-AUC [20] 1.21 | max response [9] -7.12% | Potency [10] | Potency [11] | Potency [13] | Potency [15] | Potency [16] | Potency [17]

COc1cc([C@@H](CC(=O)O)c2ccc(C)c(CN3C[C@@H](C)Oc4ccccc4S3(=O)=O)c2)cc2nnn(C)c12
-0.282: Z-AUC ([20]; measured here: PEO4 Z-AUC)
0.171: Z-AUC [20, 21]
inactive: outcome [2] | Potency [3] | Potency [5] | Z-AUC [20] 1.24 | max response [9] -8.19%

Cc1ccc(C(=O)N2CCN(c3ccc([N+](=O)[O-])cc3)CC2)cc1Cl
inactive: Potency [19] | Potency [1] | outcome [2] | Potency [5] | Potency [6] | Potency [7] | Potency [8] | max response [9] -12.6% | Potency [10] | Potency [11] | Potency [12] | Potency [13] | Potency [14] | Potency [15] | Potency [16] | Potency [17] | Potency [18]
active: Potency [3] 12.9 µM | Potency [4] 11.5 µM

CN(CCCNC(=O)c1ccc2nc3c(c(Cl)c2c1)CCCC3)Cc1ccccc1
active: Potency [3] 12.9 µM | Potency [4] 8.17 µM
inactive: Potency [19] | Potency [1] | outcome [2] | Potency [6] | Potency [7] | Potency [8] | max response [9] 1.7% | Potency [10] | Potency [11] | Potency [12] | Potency [13] | Potency [14] | Potency [15] | Potency [16] | Potency [17] | Potency [18]

COc1ccc(C(=O)N(CCC(C)C)Cc2nc(C)c(C)n2Cc2ccccc2C)c(OC)c1
inactive: Potency [19] | Potency [1] | outcome [2] | Potency [6] | Potency [7] | Potency [8] | Potency [10] | Potency [11] | Potency [12] | Potency [13] | Potency [14] | Potency [15] | Potency [16] | Potency [17] | Potency [18]
active: Potency [3] 11.5 µM | Potency [4] 11.5 µM

CCC(C)n1cc(C)c2c(C(=O)NCc3c(C)cc(C)[nH]c3=O)cc(-c3ccc(N4CCNCC4)nc3)cc21 (stereo not drawn)
inactive: Potency [19] | Potency [1] | outcome [2] | Potency [8] | outcome [9] | Potency [10] | Potency [11] | Potency [12] | Potency [13] | Potency [14] | Potency [15] | Potency [16] | Potency [17] | Potency [18]
active: Potency [3] 20.5 µM | Potency [4] 14.5 µM

CN1CCN(C(=O)c2ccc(Nc3nccc(-c4cccs4)n3)cc2Cl)CC1
active: Potency [3] 7.28 µM | Potency [4] 6.49 µM
inactive: Potency [19] | Potency [1] | outcome [2] | Potency [5] | Potency [6] | Potency [7] | Potency [8] | max response [9] -21.8% | Potency [10] | Potency [11] | Potency [12] | Potency [13] | Potency [14] | Potency [16]
